Common to all, as to experiment: protein-binding microarray (PBM); PBM: ~300 nM protein, 6 mM HEPES pH 7.8, 80 mM KCl, 0.5 mM EDTA, 0.5 mM EGTA, 6% glycerol, 35 ng/ul poly-dIdC, 1% milk, 1 h, room temperature; Ap Aiptasia and Nv Nematostella (sea anemones) / Co Capsaspora / Aq Amphimedon (sponge) / Dm Drosophila / Hu human; RHD is the Rel homology domain; high values mean tight binding
What all share (settings): dsDNA, one strand shown

One assay has as its target T1, GST-Ap-NF-kB RHD (Exaiptasia pallida (Aiptasia), UniProt A0A913YAJ5 2-422).
T1 sequence: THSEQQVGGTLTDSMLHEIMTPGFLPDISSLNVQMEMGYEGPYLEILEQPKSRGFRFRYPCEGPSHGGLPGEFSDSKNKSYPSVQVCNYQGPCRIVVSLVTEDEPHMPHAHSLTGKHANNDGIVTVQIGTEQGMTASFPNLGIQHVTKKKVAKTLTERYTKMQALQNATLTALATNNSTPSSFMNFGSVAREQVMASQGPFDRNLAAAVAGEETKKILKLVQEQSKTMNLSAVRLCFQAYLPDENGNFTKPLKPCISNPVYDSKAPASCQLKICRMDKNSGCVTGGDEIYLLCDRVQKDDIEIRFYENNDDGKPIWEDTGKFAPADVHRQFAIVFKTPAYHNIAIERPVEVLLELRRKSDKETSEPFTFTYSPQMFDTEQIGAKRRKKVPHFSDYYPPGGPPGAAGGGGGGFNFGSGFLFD

In assay [1] the target is T2, GST-Nv-NF-kB (Cys allele) (Nematostella vectensis, UniProt E5G601 2-411).
T2 sequence: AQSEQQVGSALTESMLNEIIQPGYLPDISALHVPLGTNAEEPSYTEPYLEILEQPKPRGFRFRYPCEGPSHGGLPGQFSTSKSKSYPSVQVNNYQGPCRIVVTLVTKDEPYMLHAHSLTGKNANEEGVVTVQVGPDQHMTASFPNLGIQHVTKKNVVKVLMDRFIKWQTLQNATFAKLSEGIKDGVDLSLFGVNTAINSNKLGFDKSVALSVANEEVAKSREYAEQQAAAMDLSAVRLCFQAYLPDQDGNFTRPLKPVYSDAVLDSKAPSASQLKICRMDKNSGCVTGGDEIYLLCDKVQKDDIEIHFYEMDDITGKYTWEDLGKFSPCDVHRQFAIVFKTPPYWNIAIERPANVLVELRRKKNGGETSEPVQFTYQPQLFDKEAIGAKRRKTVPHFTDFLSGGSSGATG

The target of another assay is T3, GST-Co-NF-kB (Capsaspora owczarzaki, UniProt F1ARL5 200-546).
T3 sequence: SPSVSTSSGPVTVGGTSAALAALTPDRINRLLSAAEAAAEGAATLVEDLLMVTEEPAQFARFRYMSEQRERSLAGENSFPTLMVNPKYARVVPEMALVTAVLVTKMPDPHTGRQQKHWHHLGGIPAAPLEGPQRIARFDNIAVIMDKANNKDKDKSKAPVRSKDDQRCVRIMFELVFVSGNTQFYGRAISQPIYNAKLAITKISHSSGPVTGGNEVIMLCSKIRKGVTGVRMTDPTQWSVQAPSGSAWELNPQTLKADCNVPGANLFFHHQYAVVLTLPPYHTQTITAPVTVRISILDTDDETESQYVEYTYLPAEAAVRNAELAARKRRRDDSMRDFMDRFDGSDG

A further assay concerns the target T4, GST-Dm-Relish (Drosophila melanogaster, UniProt Q94527 99-473).
T4 sequence: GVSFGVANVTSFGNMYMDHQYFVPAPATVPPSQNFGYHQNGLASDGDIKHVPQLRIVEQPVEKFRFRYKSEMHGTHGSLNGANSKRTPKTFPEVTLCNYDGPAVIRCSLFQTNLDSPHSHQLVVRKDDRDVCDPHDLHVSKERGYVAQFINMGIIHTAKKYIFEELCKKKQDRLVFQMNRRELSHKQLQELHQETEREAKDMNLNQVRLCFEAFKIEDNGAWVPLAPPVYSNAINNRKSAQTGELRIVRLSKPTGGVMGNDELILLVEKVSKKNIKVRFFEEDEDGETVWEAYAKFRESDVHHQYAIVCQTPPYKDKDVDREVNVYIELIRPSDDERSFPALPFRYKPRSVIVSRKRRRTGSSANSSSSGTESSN

A further assay deals with T5, GST-Aq-NF-kB (Amphimedon queenslandica, UniProt A9Y5G7 2-389).
T5 sequence: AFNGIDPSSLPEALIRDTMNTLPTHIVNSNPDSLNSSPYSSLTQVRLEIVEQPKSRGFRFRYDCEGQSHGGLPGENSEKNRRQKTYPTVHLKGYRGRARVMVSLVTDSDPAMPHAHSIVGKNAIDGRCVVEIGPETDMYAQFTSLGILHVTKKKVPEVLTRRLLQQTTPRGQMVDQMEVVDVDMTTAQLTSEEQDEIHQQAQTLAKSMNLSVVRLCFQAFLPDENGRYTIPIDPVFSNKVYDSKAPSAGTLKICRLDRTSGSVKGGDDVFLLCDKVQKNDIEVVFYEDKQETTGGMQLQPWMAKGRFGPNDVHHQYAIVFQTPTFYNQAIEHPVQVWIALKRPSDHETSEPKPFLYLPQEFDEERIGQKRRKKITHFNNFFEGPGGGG

The source of these data is publication PMC5700166.

With “CCGATTAACATCAACTAATTCCCTGATGTTAATCGGGTCTTGATTCGCTTGACGCTGCTG”, the binding signal with GST-Ap-NF-kB RHD was found to be 2.18 z-score; in assay [1] it was 4.19 z-score; in the assay with GST-Co-NF-kB, 3.13 z-score; with GST-Dm-Relish, 1.91 z-score; with GST-Aq-NF-kB, 3.44 z-score.
On the same counts, the results for “CCGATTAACATCAAGTACCCCCCTGATGTTAATCGGGTCTTGATTCGCTTGACGCTGCTG” are 5.57 z-score, 3.68 z-score, 4.81 z-score, 4.13 z-score and 3.99 z-score.
In the case of “CCGATTAACATCACCCATCCCCCTGATGTTAATCGGGTCTTGATTCGCTTGACGCTGCTG”, the binding signal with GST-Ap-NF-kB RHD worked out at 4.59 z-score; in assay [1], 3.91 z-score; in the assay with GST-Co-NF-kB, 3.26 z-score; with GST-Dm-Relish it was 2.93 z-score; in the assay with GST-Aq-NF-kB, 3.73 z-score.
Taken in the same sequence, the figures for “CCGATTAACATCAAAAAACCCACTGATGTTAATCGGGTCTTGATTCGCTTGACGCTGCTG” were 2.65 z-score, 2.49 z-score, 1.66 z-score, 5.49 z-score and 3.61 z-score.
Turning to “CCGATTAACATCAACCCCCGGCTTGATGTTAATCGGGTCTTGATTCGCTTGACGCTGCTG”, the binding signal in the assay with GST-Ap-NF-kB RHD was 4.17 z-score; in assay [1] it was 2.37 z-score; with GST-Co-NF-kB, 2.79 z-score; with GST-Dm-Relish, 4.35 z-score; in the assay with GST-Aq-NF-kB it was 2.51 z-score.
In the case of “CCGATTAACATCAAATAGGGAATTGATGTTAATCGGGTCTTGATTCGCTTGACGCTGCTG”, the binding signal with GST-Ap-NF-kB RHD turned out to be 2.29 z-score; in assay [1], 5.11 z-score; with GST-Co-NF-kB, 1.54 z-score; with GST-Dm-Relish, 1.32 z-score; in the assay with GST-Aq-NF-kB, 3.5 z-score.
Take “CCGATTAACATCACGAGATTCCCTGATGTTAATCGGGTCTTGATTCGCTTGACGCTGCTG”: the binding signal with GST-Ap-NF-kB RHD is 3.03 z-score; in assay [1] it was 3.39 z-score; in the assay with GST-Co-NF-kB, 2.52 z-score; with GST-Dm-Relish, 1.75 z-score; with GST-Aq-NF-kB, 3.38 z-score.
As for “CCGATTAACATCACCCCCCCCCGTGATGTTAATCGGGTCTTGATTCGCTTGACGCTGCTG”, the binding signal with GST-Ap-NF-kB RHD worked out at 7.33 z-score; in assay [1], 5.51 z-score; with GST-Co-NF-kB, 7.6 z-score; with GST-Dm-Relish, 6.11 z-score; in the assay with GST-Aq-NF-kB, 5.46 z-score.
Taken in the same sequence, the figures for “CCGATTAACATCAAGCGTTCCCCTGATGTTAATCGGGTCTTGATTCGCTTGACGCTGCTG” were 5.35 z-score, 5.36 z-score, 4.53 z-score, 3.82 z-score and 4.01 z-score.
On the same counts, the results for “CCGATTAACATCAGTTCCCCCCATGATGTTAATCGGGTCTTGATTCGCTTGACGCTGCTG” are 6.36 z-score, 4.32 z-score, 8.97 z-score, 3.62 z-score and 3.91 z-score.
Taken in the same sequence, the figures for “CCGATTAACATCAAGTCCCCCAATGATGTTAATCGGGTCTTGATTCGCTTGACGCTGCTG” were 4.26 z-score, 3.66 z-score, 3.84 z-score, 2.8 z-score and 3.76 z-score.
Regarding “CCGATTAACATCAGGGTATTTACTGATGTTAATCGGGTCTTGATTCGCTTGACGCTGCTG”, the binding signal came out at 3.45 z-score in the assay with GST-Ap-NF-kB RHD; 5.05 z-score in assay [1]; 1.4 z-score with GST-Co-NF-kB; 7.1 z-score with GST-Dm-Relish; 6.01 z-score in the assay with GST-Aq-NF-kB.
Regarding “CCGATTAACATCAAGGAATACCCTGATGTTAATCGGGTCTTGATTCGCTTGACGCTGCTG”, the binding signal was 4.85 z-score with GST-Ap-NF-kB RHD; 5.51 z-score in assay [1]; 1.33 z-score with GST-Co-NF-kB; 7.24 z-score with GST-Dm-Relish; 5.58 z-score with GST-Aq-NF-kB.
